# According to PubChem BioAssay AID720610 (Broad Institute, 2013):
# Records with an inconclusive call do not appear. Active and inactive are the calls of the source.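 The calls were made as follows: active = compounds whose fitted half-maximal signal loss occurs at or below twice the top dose at every exposure time; inconclusive = exposure times disagree on the call; inactive = the rest.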
# Assay: HeLa cell viability by resazurin reduction, late-stage follow-up, mechanism study for HRAS target identification, Alamar Blue fluorescence, 8-48 h, dry powder (AID 720610)
# Conditions: series mostly up to 35 µM
row,SMILES,outcome
1,Cc1onc(C(=O)N2CCN(C(c3ccncc3)c3ccncc3)CC2)c1[N+](=O)[O-],inactive
2,CCC(=O)N(c1ccc(OC)c(Cl)c1)C(C(=O)NCCc1ccccc1)c1cccs1 (configuration not stated),inactive
